What all share (assay): NCI-60 one-dose screen, 48 h (100 = growth as untreated, 0 = no growth, -100 = all killed)
Common to all, as to conditions: 10 µM unless noted

Assay [1] concerns HCT-15 colon.
Assay [2] has as its system HT29 colon.
Assay [3] has as its system SNB-75 CNS.
The test system of assay [4] is SNB-19 CNS.
The test system of assay [5] is U251 CNS.
For assay [6], the system named is PC-3 prostate.
The subject of assay [7] is SK-MEL-5 melanoma.
Assay [8] has as its system LOX IMVI melanoma.
Assay [9] concerns SK-MEL-28 melanoma.
The test system of assay [10] is UACC-62 melanoma.

This is part of a sample that, as a whole, favours compounds with a hit. Of some 83,000 tested, about 20% had one in any assay.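 The test compound was applied at a single concentration to cells in 96-well plates for 48 hours, and percent growth was recorded.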 A number with no mark means an inactive call. Calls of active or inactive are those of the source. The calls were made as follows: active = growth percent below 10; inactive = the rest.

On to `C=CCSc1nnc(-c2c(C)nc3sccn23)o1`, for which the growth is 92.7% in assay [1]; 96.1% in assay [2]; 69.1% in assay [3]; 82.7% in assay [4]; 88% in assay [5]; 88.9% in assay [6]. Moreover, the growth is 95.5% in assay [7], 95.5% in assay [8] and 96.7% in [9].
For `COc1ccc(C2=Nc3c(N)nc(N)nc3NC(c3ccc(Oc4nc(Nc5ccc(F)cc5)nc(N(C)C)n4)c(OC)c3)C2)cc1` (centres undefined), the growth was 48.7% in [1]; 46.4% in [2]; 51% in [3]; 76.5% in assay [4]; 65.3% in [5]; 49.1% in assay [6]. In addition, the growth in [7] was 51.5%; in assay [10], 98.3%; in assay [8], 63.1%; in assay [9] it was 93.2%.
As for `O=C(N=Nc1c(O)[nH]c2ccc(Br)cc12)c1ccc2nc(-c3ccc(Cl)cc3)[nH]c2c1`, the growth is 58.9% in assay [1]; 10.7% in assay [2]; -18% (active) in assay [3]; -27.2% (active) in assay [4]; -91.8% (active) in assay [5]; 10% in assay [6]. Moreover, the growth is 37.3% in [7], -100% (active) in assay [8] and -96.3% (active) in assay [9].
Turning to `CC1=C(C(=O)Nc2ccccc2)C(c2cccc(Cl)c2Cl)n2c(nc3ccccc32)N1` (centres undefined), the growth in [1] is 35.5%; in assay [2], 22.1%; in [3] it was 47.2%; in [4], 67.5%; in assay [5], 57.2%; in [6], 18.1%. The growth was 46.7% in [7], 49.5% in [8] and 65.5% in [9].
Consider `COC(=O)c1cc(C(C)=O)n2c3ccccc3c3ccccc3c12`, for which the growth in assay [1] was 71.3%; in assay [2], 92.6%; in assay [3], -12.2% (active); in [4], 42.9%; in assay [5], 80.6%; in [6] it was 56.5%. The results for the growth in assay [7], in assay [8] and in assay [9] were 21.9%, 64.7% and 92.4%, respectively.
Regarding `Cn1cc(Nc2ncnc(-c3ccc(N4CCCC4)c(C#N)c3)n2)cn1`, the growth in [1] is 40.8%; in [2], 74.6%; in [3] it was 30.8%; in [4], 92.4%; in assay [5], 94.3%; in assay [6], 78.8%. Besides, the figures for the growth in assay [7], in assay [8] and in assay [9] were 49%, 48.9% and 88.3%, respectively.
As to `COc1ccc2[nH]cc(-c3cc4nc(-c5cn(C)c6ncc(Br)cc56)cc(N)n4n3)c2c1`, the growth in [1] was -70.5% (active); in assay [2], -76.1% (active); in assay [3], -56.9% (active); in assay [4], -29.4% (active); in assay [5], -76.1% (active); in [6] it was -39.5% (active). The growth in assay [7] was -88.3% (active); in assay [8], -97.9% (active); in [9] it was -92.4% (active).
Take `COc1ccc(-c2cc(C)nc3[nH]c(=O)sc23)cc1`: the growth is 88.1% in assay [1]; 93.3% in [2]; -4.05% (active) in [3]; 53.6% in [4]; 9.93% (active) in assay [5]; 81.3% in [6]. Besides, the growth is 80.4% in [7], 45.9% in [8] and 89.8% in assay [9].
Consider `C[C@@H]1CN(c2ccc3ncc(C#Cc4cncc(C(=O)Nc5ccc(CN6CCN(C)CC6)c(C(F)(F)F)c5)c4)n3n2)C[C@@H](C)O1`, for which the growth in assay [1] is -91% (active); in [2], -60.5% (active); in assay [3], -95.9% (active); in assay [4] it was -99.8% (active); in assay [5] it was -68.8% (active); in [6] it was -54.9% (active). The growth was -99.6% (active) in assay [7], -96.8% (active) in [8] and -58.4% (active) in assay [9].
On to `CCCCN1C(=O)/C(=C\C(=O)c2cc3ccccc3oc2=O)c2ccccc21`, for which the growth in assay [1] is 2.32% (active); in assay [2] it was 71.2%; in [3] it was 61.6%; in assay [4], 91.3%; in assay [5] it was 88.2%; in [6], 83.3%. Also, the growth in assay [7] was 84.5%; in assay [10], 65.8%; in [8], 57%; in assay [9], 52.2%.
For `COc1ccc2[nH]cc(-c3cc(N)n4nc(-c5c[nH]c6ccccc56)cc4n3)c2c1`, the growth in [1] was -79.2% (active); in assay [2], -63.8% (active); in assay [3], 82.1%; in assay [4], 13.9%; in [5] it was -68.2% (active); in assay [6] it was 10.9%. For the same compound, the growth was -93.2% (active) in assay [7], -85.8% (active) in [8] and -99% (active) in [9].
As to `N/C(=N\c1nc2ccc([N+](=O)[O-])cc2s1)NC(=O)Nc1ccccc1Cl`, the growth was 28.3% in [1]; 62.1% in assay [2]; 24.4% in assay [3]; 49.7% in [4]; -0.568% (active) in assay [5]; 69% in [6]. In addition, the growth in assay [7] is 44.7%; in assay [10], 54.8%; in assay [8], 29.6%; in [9], 60.5%.
On to `COc1ccc2ccccc2c1/C=C1\SC(=Nc2ccc(O)cc2)NC1=O`, for which the growth is 4.61% (active) in assay [1]; 0.351% (active) in [2]; 77.7% in assay [3]; 24.5% in assay [4]; 5.13% (active) in assay [5]; 21.5% in [6]. For the same compound, the growth in assay [7] is -53.6% (active); in [8], -3.89% (active).
Consider `Cc1nn(-c2ccccc2)c2ncn(CC(=O)N/N=C/c3ccccc3O)c(=O)c12`, for which the growth in [1] was 20.8%; in assay [2], 28.2%; in assay [3], 76.1%; in assay [4] it was 57.1%; in [5] it was 40.2%; in [6], 43.3%. Also, the growth in assay [7] was 28.9%; in [10] it was 34.3%; in [8] it was 10.4%; in [9], 66.9%.

For the origin of these results see PubChem BioAssay (NCI).
